Data on 36 compounds can be found in PubChem BioAssay (NCI).

This is part of a sample that, as a whole, favours compounds with a hit. Of some 79,000 tested, about 15% had one in any assay. The source made the active and inactive calls. Cut-off read from the data, not from the text of the source: active = growth inhibition above about 70%; inactive = the rest.

The nature of the test: NCI Yeast Anticancer Drug Screen. Data for the rad50 strain (AID 155).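 Note: 0% = growth of vehicle-only cultures of the same strain.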 The following applies: S. cerevisiae rad50 strain growth inhibition; at 5.0 µM (retest, dose inferred, filed as 0.5); hits give high values. In outline:
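Inhibition values express reduced yeast growth in compound-treated cultures relative to vehicle-treated controls.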
With `CN(C)CC(CN(C)C)C(=O)/C=C/c1ccc(Cl)cc1Cl`, the growth inhibition is 93% (active).

On to `c1ccc2c(c1)ccn2CCc1c[nH]c2ccccc12`, for which the growth inhibition is -13% (inactive).

Consider `Cc1ccccc1NC(=O)c1c(C)oc2c1C(=O)c1ccccc1C2=O`, for which the growth inhibition is 6% (inactive).

Consider `CC(C)OC(=O)NNc1c(Cl)cc(Cl)cc1Cl`, for which the growth inhibition was 18% (inactive).

Turning to `COc1ccc2nc3cccc([N+](=O)[O-])c3c(NCCNCCO)c2c1`, the growth inhibition is 36% (inactive).

`COc1ccc2c(c1)CCCC(Br)C2=O` (stereo unspecified): the growth inhibition was 11% (inactive).

`CCC(OC(C)=O)C1CC(C(C)C)CCC1C` (stereo unspecified): the growth inhibition was 3% (inactive).

`O=S(=O)(c1cccc(C(F)(F)F)c1)N1c2ccccc2-n2cccc2C1c1cccnc1` (stereo unspecified): the growth inhibition is 27% (inactive).

`c1ccc(-c2cc(C3CO3)c3ccccc3n2)cc1` (stereo unspecified): the growth inhibition was -14% (inactive).

Consider `COc1ccc(/C=C2\SC(=S)N(/C=C3\C(=O)N(c4ccccc4)N=C3C)C2=O)cc1OC`, for which the growth inhibition is 5% (inactive).

With `CC1=CC(=C(c2ccc(N)c(C)c2)c2ccc(N)c(C)c2)C=CC1=N`, the growth inhibition is 20% (inactive).

In the case of `CC1C(c2ccccc2)SC(=N)N1C` (stereo unspecified), the growth inhibition was 0% (inactive).

Turning to `CC(/C=C/c1ccc([N+](=O)[O-])o1)=N/N1CC(CN2CCOCC2)OC1=O` (stereo unspecified), the growth inhibition was 9% (inactive).

Consider `C=CC(C)(C)N1C(=O)C(C(C)=O)=C(O)C1Cc1c[nH]c2ccccc12` (stereo unspecified), for which the growth inhibition was 0% (inactive).

As for `O=C1c2cccc3cccc(c23)C(=O)N1CCNCCN1C(=O)c2cccc3cccc(c23)C1=O`, the growth inhibition is 19% (inactive).

`Cc1ccc([N+](=O)[O-])c2c(NCCC[N+](C)(C)[O-])c3ccccc3nc12`: the growth inhibition is -16% (inactive).

For `COC(=O)C(Cc1c[nH]c2ccccc12)N1CN(C)c2ccccc2C1=O` (stereo unspecified), the growth inhibition is 11% (inactive).

Turning to `O=C(/N=N/C(=O)Oc1ccccc1)Oc1ccccc1`, the growth inhibition is 30% (inactive).

Take `COc1cc([C@@H]2c3cc4c(cc3[C@@H](NC(=O)NO)[C@H]3COC(=O)[C@H]23)OCO4)cc(OC)c1O`: the growth inhibition was 13% (inactive).

Turning to `CC1(C)CC(=O)C(/C=N/c2nc(-c3ccc(Br)cc3)cs2)=C(O)C1`, the growth inhibition is -4% (inactive).

`CCOC(=O)/C(=C/c1cccc(Cl)c1)N(CC)CC`: the growth inhibition is 17% (inactive).

For `CC(C)OC(=O)NNc1cccc(Cl)c1`, the growth inhibition was 13% (inactive).

With `CCC(=O)C1=C(O)c2cc(OC)ccc2CC1C(=O)OC` (stereo unspecified), the growth inhibition was -9% (inactive).

For `O=S(=O)(NC1CCCC(c2ccccc2)C1)c1ccccc1` (stereo unspecified), the growth inhibition is -9% (inactive).

`COc1ccc2nc3cccc([N+](=O)[O-])c3c(NCCCCCC(=O)O)c2c1`: the growth inhibition is 97% (active).

In the case of `CCO/C=C1\SC(=S)N(c2ccc(OCC)cc2)C1=O`, the growth inhibition is 41% (inactive).

With `COc1cc(OC)c(CSCC(NC(=O)OCC2c3ccccc3-c3ccccc32)C(=O)O)c(OC)c1` (stereo unspecified), the growth inhibition was 15% (inactive).

For `COC(=O)c1ccccc1N=NNc1cccc(SC)c1`, the growth inhibition was 30% (inactive).

As to `CC1=NN(C(=O)c2ccccc2O)C(=O)/C1=C/c1ccco1`, the growth inhibition is 11% (inactive).

Take `COc1ccccc1NC(=O)c1ccc(Cl)cc1`: the growth inhibition was -13% (inactive).

In the case of `CC(C)=CCC/C(C)=C/CN1C(=O)C=CC1=O`, the growth inhibition is 13% (inactive).

Turning to `O=C1CSC(c2ccccc2)N1c1ccc(-c2ccc(-n3c(-c4ccccc4)nc4ccccc4c3=O)cc2)cc1` (stereo unspecified), the growth inhibition was -2% (inactive).

Take `N#CC1OB(O)c2ccccc21` (stereo unspecified): the growth inhibition is -126% (inactive).

`O=C(NCCNCCNC(=O)c1cc(-c2ccccc2)nc2ccccc12)c1cc(-c2ccccc2)nc2ccccc12`: the growth inhibition was -11% (inactive).

In the case of `Brc1ccc(B2Nc3ccccc3N2)cc1`, the growth inhibition is 21% (inactive).

As for `CCOP(=O)(OCC)/C(C#N)=C/c1cccc(Oc2ccccc2)c1`, the growth inhibition was 2% (inactive).
